In all, about 53,000 sequences went through this assay and about 3,700 (7%) were called active.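 The calls were made as follows: active = gene knockdowns whose robust z-score for IL-1 alpha signal is at least 2 or at most -2, so actives lie on both sides; inactive = the rest.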 The full list was thinned out, with actives kept by preference.

A short description of this test: Components of the Cytosolic LPS Sensing Pathway: Gene Identification via Genome-wide siRNA Screen.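 Also: robust z of the log signal after scaling to non-targeting control siRNA wells of the plate.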 Conditions: RAW264.7 macrophages, IL-1a HTRF, actives lie on both sides, screened at 100 nM (by protocol), cells primed 5 h with Pam3CSK4 first. The method in brief:
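Knockdown: 100 nM siRNA, 48h, RAW264.7. Stimulation: Pam3CSK4 5 h, then LipidA via TransIT-TKO 24 h. Output: supernatant IL-1a HTRF, negative-control-normalized, log robust z-score; viability by CellTiter-Glo.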
For GGAUAGCUGCCAACACUACTT against Baiap2l2, the z-score is -0.689 (inactive).

As to CGUUUAUUGUAACCAGAAUTT against Fam168b, the z-score is 0.263 (inactive).

As to AUGAAAACCAUUCCCAAUUTT against Olfr435, the z-score is 5.22 (active).

Regarding GGCUACACUCUGACAGCACTT against Znhit2, the z-score was -0.666 (inactive).

In the case of GGCAAGAGUGAAUUUAAGATT against Nt5e, the z-score was -0.292 (inactive).

Turning to GGCGGAGGAAGAGUUCAACTT against Atp6v1e2, the z-score is -0.393 (inactive).

For GGAGAAGAAAGCAAAAACCTT against Ing1, the z-score is -2.11 (active).

In the case of GGUUGGAUUCCUGAUAUUATT against Moxd2, the z-score is -0.22 (inactive).

With GGAAACGUAUGAACAAUAATT against Sema4f, the z-score was 0.896 (inactive).

As to GGACGUGGGCUCUCUAGAUTT against S100a13, the z-score is 1.81 (inactive).

For the sequence GGCCAAAAGGUUGAGCAGUTT against Nsun2, the z-score is 0.311 (inactive).

Take GGUUUGCAUAUCUCACCCUTT against Sirt6: the z-score was -2.38 (active).

As for GGAUGCUAUAAAGAAUGCCTT against Prpf39, the z-score is -1.19 (inactive).

Take GGAUAUUAUGUCUUUGCUATT against Ints2: the z-score was 0.499 (inactive).

As to GCGGGUUUAUUGUCUAGAATT against Mfn2, the z-score is 0.669 (inactive).

In the case of GGUUGUUGGAAAAAUAGAUTT against Tmem175, the z-score is -0.0383 (inactive).

For the sequence GGACGACAGUGCAAAGCAUTT against Usb1, the z-score is -2.33 (active).

As to GGUUUCGAGAAAACAACAATT against Miip, the z-score is 0.566 (inactive).

In the case of GGACAUCCAACCGUACAUGTT against Ccnd2, the z-score was 0.247 (inactive).

GGUGACAUUUGAAAAUGUCTT against Slc25a12: the z-score is 0.411 (inactive).

Turning to GGAGAAGAGCAGAAUAUGCTT against Baz1a, the z-score is -1.48 (inactive).

GGGCGACUUAUUUUUUGUUTT against Zfp111: the z-score is 0.333 (inactive).

For GGUAAAACAGAGGAGUCGGTT against Scaf1, the z-score is -0.444 (inactive).

Regarding GCGCAAACAACACAUCGUCTT against Ccpg1, the z-score is 0.503 (inactive).

On to GGCACUGUGGUGUAAAUCCTT against Nnt, for which the z-score was -1.53 (inactive).

GACUGAGCUUCUGUGAUGGTT against Olfr921: the z-score is -2.5 (active).

As to GGAAAUCACAUUGUCCUGCTT against 3010003L21Rik, the z-score is 1.13 (inactive).

Consider CCUGAGCUAGAAUCUCAGATT against Zmat2, for which the z-score was 0.715 (inactive).

Take CCUGAUAUUCCAUCCUGAATT against Acad10: the z-score is -0.626 (inactive).

On to GCUGCCGUUUAAAUAUAUGTT against D10Wsu102e, for which the z-score is 0.31 (inactive).

With GGAUGAUAUCUCAGUCAUGTT against Sult2a8, the z-score is 0.462 (inactive).

As to GGAAUUCAUCUUACAUUCCTT against Acox3, the z-score was 2.42 (active).

Turning to GCCUCUUCGAACUCACUAUTT against St6galnac3, the z-score is -0.807 (inactive).

For GGACUUCUACACCUCGAAATT against Amz2, the z-score is -1.05 (inactive).

Turning to GGUGUUGAGAUCCACAAGGTT against Tceanc2, the z-score is -2.44 (active).

Consider GGCAGGUGUUAAGGCUUCATT against Tas2r117, for which the z-score is 0.873 (inactive).

As for GCUGGAAUAUAGGAAUGUCTT against Pex11g, the z-score was -0.0512 (inactive).

Take GGAUCUGCAUUUCACUAUUTT against Pi4ka: the z-score was 0.818 (inactive).

On to GCUGUGAUCUCAGUAUUCATT against Strbp, for which the z-score is 0.443 (inactive).

Take GGAGGUGACUAUCAUUUUUTT against Gng4: the z-score is -0.498 (inactive).

GCUACUCUCUAUUGGUUUUTT against Gpr45: the z-score was 2.45 (active).

As to GGCCAUCAGUAUCAGCAAATT against Hip1r, the z-score is 0.547 (inactive).

Turning to GGAAUUCCUCUGUAUGAAATT against Pgr, the z-score is -0.824 (inactive).

For GGGACACAUACUGUAGUAUTT against Pspc1, the z-score is 0.00343 (inactive).

Consider GGGUCUUCAGUAUUAACACTT against Yae1d1, for which the z-score was 2.62 (active).

For GCAGGCUCUGCAUGAAGCATT against Alpl, the z-score is -0.213 (inactive).

Turning to GGAGUAAUGAUAAGCCCUCTT against Tex264, the z-score was -0.0637 (inactive).

For “GCGCAAUAUAGAGUCAUCATT against Rnls”, the z-score is -2.83 (active).

GGUGAUGGAAGUUAGUGUGTT against Bet1: the z-score was -1.34 (inactive).

For the sequence GGUGCAAACAGACACCAGATT against Dct, the z-score was -0.982 (inactive).

GGGAAAGCAUCGUAGACUCTT against Eid2: the z-score was 0.0738 (inactive).

As for GGUAAUGCUGUGGAGUCUUTT against Wdr53, the z-score was -2.59 (active).

Turning to GGAGCAAUUGAGAAAGAAGTT against Moap1, the z-score was 0.508 (inactive).

On to GGAUAAAAAUCACCCACUGTT against Vwa8, for which the z-score is 0.21 (inactive).

On to CCUAGCAUGUUUCUUGCUATT against Rnft2, for which the z-score was 0.46 (inactive).

With GCCUAACAAUAGUGGAAUUTT against Ms4a13, the z-score was 2.76 (active).

Regarding GGAGCAGAUACAGAAGAUCTT against Pfdn2, the z-score is -1.21 (inactive).

Turning to GGAGAUUUUCAAGAGACUCTT against 0610010F05Rik, the z-score was 1.94 (inactive).

Turning to GGAGAAGAAAGAAAAGCUUTT against Nusap1, the z-score was -1.74 (inactive).

GGACUCAAUAAGAACCUCGTT against Papss1: the z-score is -1.25 (inactive).

As for GCAUGACAGUCAACACAAGTT against Slc35f6, the z-score was 2.04 (active).

On to GCUAUUGCUCGCAUCAAUGTT against Prps1l1, for which the z-score is 0.989 (inactive).

As to GGAGGAGAACAGCAAUCUUTT against Speer4d, the z-score was -2.38 (active).

On to GGCAAAUAGUUUCUUCAAUTT against Npnt, for which the z-score was -0.485 (inactive).

Regarding GGAAAUCACGACCAUGGCGTT against Gtf2b, the z-score was 0.0198 (inactive).

For CCUUCAAGAUAAAUUGACATT against Tango6, the z-score is 0.755 (inactive).

On to GGUAGCACUUACGUGAAAUTT against Mbd2, for which the z-score is -0.655 (inactive).

As for CCUAGGGCUUUAGCUCUGATT against Msc, the z-score is -0.75 (inactive).

Take CCAUGAGAACCUGAUGAAUTT against Pag1: the z-score is -2.38 (active).

In the case of GGGAGUUUUUAUAUGGUUUTT against Ybey, the z-score was 1.27 (inactive).

Consider GGUGGAAGAGGUCAAAUAATT against Denr, for which the z-score was 1.05 (inactive).

For GCUAAUCACCAAAGCUGAGTT against Larp7, the z-score is 0.546 (inactive).

Consider GGCUGGUACAAAGUUUUAGTT against Mpv17, for which the z-score was 2.55 (active).

On to GGCUGUUCAAAAAUUUCGGTT against Sox17, for which the z-score is -0.261 (inactive).

Turning to GGACAAACUCCGAGACUCCTT against Utf1, the z-score is -0.339 (inactive).

For the sequence GCCCGACCUGUUGAGAAGATT against Znhit3, the z-score is 1.43 (inactive).

Take CGAAUUCAAAAAGCUAGAGTT against Gsto1: the z-score is 0.0531 (inactive).

In the case of GGAAGUUGAAAUGCUGUCGTT against Clcnka, the z-score was -2.24 (active).

As for ACAUGACAAACAACACUAUTT against Olfr960, the z-score is -0.891 (inactive).

Consider GGAUCAGUACCUGUGAUGGTT against Adamdec1, for which the z-score was -2.07 (active).

Regarding GCAACACCAGAGUAUGUUATT against Cldn34b3, the z-score was 0.794 (inactive).

With GGCAAUGUCUUUAAAAUACTT against Txndc8, the z-score was -0.724 (inactive).

On to GGAUUGCUUUUGAGCAACATT against Ccdc125, for which the z-score was -2.05 (active).

Take GGGAUUUUCAAAGUGAGAATT against Pmaip1: the z-score is -0.502 (inactive).

As for GGCAGCUGCUGACUUGAUGTT against Gng2, the z-score was 0.133 (inactive).

As for GCCACGUCUGAACACUUCATT against Vamp8, the z-score is 0.873 (inactive).

Regarding GAUUUCAAGAUCCAGACUCTT against Riiad1, the z-score was -0.435 (inactive).

Take GGGCUAAGGCGAAAAGACUTT against Msx2: the z-score is 3.24 (active).

As for GGCUUGACCUGCGUCUUCATT against 1700001P01Rik, the z-score was 0.736 (inactive).

Turning to GGAGAAAUAAAUGACUUGCTT against Zswim2, the z-score is -0.762 (inactive).

On to CCUUAAGGAACUAGGAUUCTT against Lgr5, for which the z-score was 1.05 (inactive).

Take CGAAAGCUAAACUAAAAGATT against Stimate: the z-score is 0.539 (inactive).

Consider GCACUUAUACUACUUAGUUTT against Abca8a, for which the z-score was 2.4 (active).

GGGAAAUGUUGUAGUAGAUTT against Rars2: the z-score is 0.535 (inactive).

Consider CCAAAACUAGGAAGAAACATT against Olfr716, for which the z-score is -2.3 (active).

For the sequence “CCCAUGGGCAGAUGAAAGCTT against Olfr1441”, the z-score is -0.482 (inactive).

As for GCAAAGAAGUGUAUGUGUUTT against Olfr273, the z-score is 0.0336 (inactive).

Regarding GCCAAACUGCGUCUGAAUGTT against Rras, the z-score was 0.62 (inactive).

Take GGUUGGUUUGGAGAAGGCATT against Krt35: the z-score is 2.91 (active).

For the sequence GGCUCAUCCCAAUGCUAUATT against Sdc3, the z-score is 0.304 (inactive).

In the case of GGUAGUGGAGCUGAAUGUUTT against Kctd8, the z-score was 0.113 (inactive).

For the sequence GGAGACUUAGAAAAAGACUTT against Olfr1426, the z-score is 1.17 (inactive).

On to CCAAGGGUUAAGUCUUCAUTT against Zranb1, for which the z-score was 0.738 (inactive).

Consider GCCUGUGCCUUUUGAAUUCTT against Brox, for which the z-score was -0.0201 (inactive).

As to GGAGAAUUAACUGUUCCUCTT against Kcnmb2, the z-score is 2.23 (active).

In the case of GGACAAGAAGCAUCUUUCATT against Smpdl3a, the z-score was -1.16 (inactive).

Turning to GGAGAAGCUAUGGUAUUACTT against Apc2, the z-score is -0.798 (inactive).

On to GCCACGAAGGUACUAUGUATT against Tbce, for which the z-score is 0.176 (inactive).

(Values after PubChem BioAssay AID1508600 (Functional Genomics Laboratory (NCATS/FGL), 2020).)
